The values below come from PubChem BioAssay AID1346428 (National Center for Advancing Translational Sciences (NCATS), 2018).

Hit rate of the full screen: of about 48,000 compounds, about 1,200 (2.5%) were called active. Roughly 2% stayed inconclusive and do not appear here. The entries come from a sample that favours actives as a whole. A number with no mark means an inactive call.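 Rule for the calls: active = activation of at least 60% and not above a set upper limit (about 1 call in 100 departs from these limits); inconclusive = activation of 40% to 60%, or above that upper limit; inactive = activation under 40%.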

Chain of Probable G-protein coupled receptor 32 (Homo sapiens) (O75388 whole entry, looked up, the tested form may be a part): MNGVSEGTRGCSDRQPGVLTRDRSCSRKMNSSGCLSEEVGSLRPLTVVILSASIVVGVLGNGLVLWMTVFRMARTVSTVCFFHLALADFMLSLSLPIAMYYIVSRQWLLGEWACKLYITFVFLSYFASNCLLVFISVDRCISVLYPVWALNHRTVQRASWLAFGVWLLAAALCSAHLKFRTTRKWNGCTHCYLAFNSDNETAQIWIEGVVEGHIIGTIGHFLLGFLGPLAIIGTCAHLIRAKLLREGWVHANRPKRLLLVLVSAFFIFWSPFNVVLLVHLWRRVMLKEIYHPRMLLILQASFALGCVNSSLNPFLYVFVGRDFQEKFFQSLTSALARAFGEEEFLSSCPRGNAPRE

The assay deals with Probable G-protein coupled receptor 32 (Homo sapiens) (UniProt O75388). The assay is described as follows: qHTS for Agonists of Human Resolvin D1 Receptor DRV1. Note: 0% is about no effect. The note with it: CHO-K1 GPR32 beta-arrestin PathHunter luminescence, 90 min; at 76.9 µM; active compounds read high; zero percent set by DMSO-only wells. The gist of the method:
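GPR32 activation in stably transfected CHO-K1 cells, detected as beta-arrestin recruitment by enzyme-fragment complementation. Compound exposure: 90 min, 37 °C.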
A general note: qHTS replaces the single test concentration by a dilution series.
`Cc1ccccc1NC(=O)Cn1cc(C(=O)c2cccs2)c2ccccc21`: the activation is -6.21%.

For `COc1ccc(OC)c(NC(=O)C2CCCN(S(=O)(=O)c3ccc4c(c3)CCCC(=O)N4)C2)c1` (stereo unspecified), the activation is -4.17%.

Take `Brc1cccc(-c2nnn3c2nc(NC2CCCCC2)c2ccccc23)c1`: the activation is -7%.

In the case of `Cn1c(=O)c2c(SCC(=O)NCC3CCCO3)nc(-c3ccccc3F)nc2n(C)c1=O` (stereo unspecified), the activation is -4.7%.

For the compound `Cc1ccc(Cl)cc1NC(=O)/C(C#N)=C\c1cn(Cc2ccc(F)cc2)c2ccccc12`, the activation was 7.85%.

`COc1ccc(-c2noc(CCC(=O)N(C)c3ccccc3C)n2)cc1`: the activation was 107% (active).

In the case of `CN1CCC[C@@H]1CCO[C@](C)(c1ccccc1)c1ccc(Cl)cc1`, the activation was 68.2% (active).

In the case of `Cc1cc(F)ccc1NS(=O)(=O)c1ccc(-n2cccn2)cc1`, the activation is 106% (active).

Regarding `O=C(CSc1ncc(CO)n1Cc1ccc(F)cc1)NCc1ccco1`, the activation is 7.63%.

`O=C1N(Cc2ccccc2)c2ccc(Cl)cc2C1(O)c1c[nH]c2ccccc12` (stereo unspecified): the activation was 116% (active).

Regarding `CCn1cc(C(=O)N2CCN(c3cc(Cl)ccc3C)CC2)c(=O)c2cc(S(=O)(=O)N3CCCC3)ccc21`, the activation was -4.63%.

Consider `CC1=C(c2ccc(Cl)cc2)S(=O)(=O)N=C1N1CCN(c2cc(C)ccc2C)CC1`, for which the activation is -14.2%.

In the case of `CCOC(=O)c1ccc(NC(=O)c2nc(SCc3ccc(F)cc3)ncc2Cl)cc1`, the activation is -27.7%.

Turning to `COc1ccc(N2C(=O)NC(NS(=O)(=O)c3ccc(Cl)cc3)(C(F)(F)F)C2=O)cc1` (stereo unspecified), the activation was -2.22%.

As for `CCCC12CN3CC(C)(CN(C1)C3c1ccccc1Cl)C2=O` (stereo unspecified), the activation is -8.25%.

As to `CCc1nc2ccc(C(=O)N3CCN(c4cccc(Cl)c4)CC3)cc2nc1CC`, the activation is -29.3%.

Take `Cc1csc2nc(COc3ccc(NC(=O)COc4ccccc4)cc3)cc(=O)n12`: the activation was 63.9% (active).

As for `COC(=O)c1ccc(Cn2c(SCC(=O)N(C)c3ccccc3)nc3ccccc32)cc1`, the activation was -14.8%.

Consider `COc1ccc(C)cc1Nc1nc2ccccc2c2nnc(C)n12`, for which the activation was 9.83%.

For the compound `COc1ccc(NC(=O)Cn2c(=O)n(Cc3ccc(C(=O)NCc4ccccc4Cl)cc3)c(=O)c3ccccc32)cc1`, the activation was -4.2%.

For `COc1cccc(CNC(=O)CN2C(=O)CCc3cc(S(=O)(=O)N4CCOCC4)ccc32)c1`, the activation is 0%.

With `Cc1cc(C)cc(OCC(=O)Nc2nc(-c3ccc(F)cc3)ns2)c1`, the activation is 4.54%.

Consider `Cc1ccc(NC(=O)CSc2nc3c([nH]c4ccccc43)c(=O)n2-c2ccccc2)cc1Cl`, for which the activation was -26.8%.

On to `Cc1ccc2cccc(NC(=O)C(C)Oc3ccc(C)c(C)c3)c2n1` (stereo unspecified), for which the activation is -2.89%.

On to `Cc1cc(C)cc(OC(C)C(=O)Nc2nc3c(s2)CCCC3)c1` (stereo unspecified), for which the activation is -14.5%.

Take `COc1cccc(NC(=O)c2csnn2)c1`: the activation was 10.9%.

On to `COc1cccc(N=C2SC(C(=O)Nc3cccc(Cl)c3)CC(=O)N2C)c1` (stereo unspecified), for which the activation is 68.2% (active).

Turning to `Cc1cccc(NC(=O)CSc2ncc(-c3ccccc3)[nH]2)c1C`, the activation was 93% (active).

As for `Cc1ccc(C(=O)Nc2ccccc2F)cc1S(=O)(=O)N1CCOCC1`, the activation was 2.32%.

As for `COc1ccc(-c2cc(C(=O)NCc3cc(OC)c(OC)c(OC)c3)[nH]n2)cc1`, the activation was -1.24%.

Consider `Oc1c(C(c2ccc(F)cc2)N2CCN(Cc3ccccc3)CC2)sc2nc(-c3ccco3)nn12` (stereo unspecified), for which the activation was 64.8% (active).

For `Cc1cc2nc(NC(=O)c3ccc(S(=O)(=O)N4CCOCC4)cc3)sc2cc1C`, the activation was -4.68%.

Turning to `Cc1oc2ccc(O)c(CN3CCC(C)CC3)c2c1C(=O)Nc1ccccc1`, the activation was 17.2%.

Turning to `CN(CC(=O)Nc1cccc(C(F)(F)F)c1)S(=O)(=O)c1cccs1`, the activation was 67.5% (active).

Regarding `CSc1ccccc1-c1nnc(NC(=O)c2ccc3c(c2)OCCO3)o1`, the activation was -21.8%.

On to `CN(Cc1ccccc1)C(=O)c1cn(C)c2ccc(S(=O)(=O)N3CCCCC3)cc2c1=O`, for which the activation is 13.1%.

In the case of `Cc1nnc(SCc2cc(=O)c3cc(F)ccc3[nH]2)n1C`, the activation is -15.5%.

Consider `CCOC(=O)c1c(NC(=O)/C(C#N)=C/c2ccccc2)sc2c1CCC2`, for which the activation was 13.3%.

Take `COc1ccccc1NC(=O)Cn1cnc2ccc(S(=O)(=O)N3CCC(C)CC3)cc2c1=O`: the activation was 14.7%.

`O=C(Nc1nnc(S(=O)(=O)N2CCOCC2)s1)c1cccc(Br)c1`: the activation is 93.4% (active).

With `COc1ccc(NC(=O)CSc2nc3ccccc3[nH]2)cc1`, the activation is -10%.

Regarding `O=c1c2ccccc2n(Cc2cccc(Cl)c2)c(=O)n1Cc1ccccc1`, the activation was -10.4%.

Regarding `Cc1ccc(OCC(=O)Nc2ccc(OCc3cc(=O)n4c(C)csc4n3)cc2)cc1C`, the activation is -16.1%.

In the case of `OCc1cnc(SCc2ccc(F)cc2)n1Cc1ccc(F)cc1`, the activation is 109% (active).

In the case of `CSc1ccc(CCNC(=O)c2cnn(-c3ccccc3)c2-n2cccc2)cc1`, the activation was -2.99%.

In the case of `CC(C)(C)c1ccc(S(=O)(=O)Nc2ccc(O)c(Sc3nc4ccccc4s3)c2)cc1`, the activation was 2.42%.

As for `CCN(CCCNC(=O)CSc1cc(=O)n(C)c2cc(Cl)ccc12)c1cccc(C)c1`, the activation is 3.23%.

Regarding `CCCS(=O)(=O)c1ncc(Cl)c(C(=O)Nc2scc(-c3ccccc3)c2C(=O)OCC)n1`, the activation is 97.2% (active).

`CC1CCCCN1Cc1c(O)ccc2c(=O)c(-c3cccc(Cl)c3)c(C(F)(F)F)oc12` (stereo unspecified): the activation is -11.7%.

As to `Cc1ccc(NC(=O)c2nc(S(=O)(=O)Cc3cccc(C)c3)ncc2Cl)cc1`, the activation was -21.8%.

With `O=C(Nc1ccc(O)c(-c2nc3ccccc3o2)c1)c1ccc(-c2cccc(Cl)c2)o1`, the activation is 10.7%.

As to `CCOc1cc(C2c3c(-c4ccc(Br)cc4)n[nH]c3C(=O)N2c2ccc(Cl)cc2)ccc1O` (stereo unspecified), the activation was 85.1% (active).

Take `COc1cccc(CNC(=O)Cc2csc3nc(-c4ccccc4)cn23)c1`: the activation is -4.88%.

In the case of `Cc1ccsc1CN(C(=O)c1oc2ccc(Br)cc2c1C)C1CCS(=O)(=O)C1` (stereo unspecified), the activation was -26.5%.

Take `Cc1ccccc1OCC(=O)Nc1nnc(S(=O)(=O)N2CCCC2)s1`: the activation was 5.36%.

Take `Cc1cccc(NC(=O)C2CCCN2S(=O)(=O)c2cccc3nsnc23)c1C` (stereo unspecified): the activation was 8.79%.

Take `O=C(CCS(=O)(=O)c1ccc2c(c1)NC(=O)CO2)Nc1cccc(C(F)(F)F)c1`: the activation was 13.3%.

`Cn1c(=O)sc2cc(NS(=O)(=O)c3ccc(C(C)(C)C)cc3)ccc21`: the activation was -13.3%.

For `COc1ccc(Cl)cc1NC(=O)NCC1CCN(Cc2ccccc2F)CC1`, the activation was -10.4%.

For `CCOC(=O)N1CCc2c(sc3c2c(=O)n(-c2ccc(CC)cc2)c(=O)n3C)C1`, the activation was -6.72%.

Consider `O=C(OCc1ccccc1)c1ccc(O)cc1`, for which the activation was 68.1% (active).

In the case of `COC(=O)c1ccc2c(c1)N(CC(=O)Nc1ccc(C)c(C)c1)C(=O)c1ccccc1S2`, the activation was -13.7%.

Turning to `CCc1ccccc1NC(=O)N1CCN(C(=O)c2nsc3ccccc23)CC1`, the activation was -15.9%.

As for `Cc1ccccc1C(=O)N(Cc1ccc(N(C)C)cc1)CC1CCCO1` (stereo unspecified), the activation was -21.9%.

`COc1ccc(NC(=O)CCc2nnc3n(CC(C)C)c(=O)c4ccccc4n23)cc1OC`: the activation is 10.7%.

Turning to `CCOC(=O)c1ccc(N2C(=O)c3n[nH]c(C)c3C2c2ccc(O)c(OC)c2)cc1` (stereo unspecified), the activation was 21.2%.

Consider `CC(C)c1ccc(S(=O)(=O)Nc2ccc(O)c(Sc3nc4ccccc4s3)c2)cc1`, for which the activation is 70.6% (active).

`CCOc1ccc(-c2n[nH]c3c2C(c2ccccc2OC)N(c2ccc(Br)cc2)C3=O)cc1` (stereo unspecified): the activation is -5.97%.

Regarding `CCC(=O)N1CCc2cc(Br)cc(S(=O)(=O)CCC(=O)N3CCN(c4ccc(F)cc4)CC3)c21`, the activation is 1.23%.

For `Cc1nc2ccc(S(=O)(=O)NC(C(=O)NCc3ccccc3Cl)C(C)C)cc2s1` (stereo unspecified), the activation was 7.27%.

Consider `CCC(=O)N1CCc2cc(S(=O)(=O)NC(Cc3ccccc3)C(=O)NCc3ccc(C)cc3)ccc21` (stereo unspecified), for which the activation was -14.4%.

Regarding `Cc1cc(Nc2cccc(C(F)(F)F)c2)nc2ccc(NC(=O)c3ccc(=O)[nH]c3)cc12`, the activation was 112% (active).

In the case of `O=C(CN1c2ccccc2S(=O)(=O)c2ccccc21)Nc1cccc(C(F)(F)F)c1`, the activation was 1.8%.

On to `Cc1c(C)n(Cc2ccc(Cl)cc2)c2ccc(C(=O)N3CCN(c4ccccc4F)CC3)cc12`, for which the activation is -26.9%.

On to `COCCNC(=O)c1ccc2c(c1)N(Cc1cccc(Cl)c1)C(=O)c1ccccc1S2(=O)=O`, for which the activation is -32.3%.

`COc1cc(OC)cc(C(=O)Nc2c(C(=O)Nc3ccc(F)cc3)oc3ccccc23)c1`: the activation is 1.9%.

Turning to `CC(C)(C)OC(=O)N1CCC(c2c(C(=O)Nc3ccc4c(c3)OCO4)cnn2-c2ccccc2)CC1`, the activation is 3.59%.

In the case of `CC(C)(C)C1CCc2c(sc(NC(=O)c3ccccc3F)c2C(=O)N2CCCCC2)C1` (stereo unspecified), the activation is -35.6%.

In the case of `COc1cc(CNCCSc2nnnn2C)ccc1OCc1ccc(Cl)cc1Cl`, the activation was 60% (active).

`O=C(CCS(=O)(=O)c1cc(Br)cc2c1N(C(=O)C1CC1)CC2)Nc1ccc(C(F)(F)F)cc1`: the activation was -8.56%.

As to `COc1ccc(NC(=O)Cn2c(=O)cc(C)c3c(C)nn(-c4cccc(Cl)c4C)c32)cc1OC`, the activation was -11.5%.

As to `COc1cccc(CNC(=O)c2cc(=O)[nH]c3ccc(S(=O)(=O)N4CCCCC4)cc23)c1`, the activation is -3.54%.

Regarding `CCn1cc(C(=O)OCC(=O)Nc2cc(C)cc(C)c2)c(=O)c2ccc(C)nc21`, the activation is 20.2%.

Regarding `COc1ccc(NC(=O)CCCN2C(=O)CCn3nc(-c4cn(C)c5ccccc45)cc32)cc1OC`, the activation was 17.2%.

For the compound `COc1ccccc1CNc1nccn(-c2ccc(F)cc2)c1=O`, the activation is 30.2%.

Take `Cc1ccc(C(=O)Nc2ccc(OCc3cc(=O)n4c(C)csc4n3)cc2)cc1`: the activation was 3.91%.
